# Where “and” joins values, the source holds several entries; their conditions need not be identical. Equal values may be shown once. The campaign covered roughly 5,500 compounds. About 2,000 (36%) were called active. Another 18% or so got no clear call; they are omitted. The list shows a part of the results. A number with no mark means an inactive call. Cut-off read from the data, not from the text of the source: active = normalized growth mostly below about 0.91 (no sharp cut-off); inconclusive = no clear call, values can overlap the other calls; inactive = mostly above about 0.92.
# Experiment: chemical genetic growth profiling, strain panel (AID 1159580);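 note: tested at 20 µM; growth read once vehicle control cultures reached saturation at 30 °C; 1 = growth at the plate median or of vehicle wells; lower values mean less growth of the strain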
# Settings: S. cerevisiae deletion strains, growth OD
# [1] = locus YAL013W, strain DEP1, hits give low values
# [2] = locus YBR229C, strain ROT2, hits give low values
# [3] = locus YDL101C, strain DUN1, hits give low values
# [4] = locus YDR150W, strain NUM1, hits give low values
# [5] = locus YEL061C, strain CIN8, hits give low values
# [6] = locus YGR078C, strain PAC10, hits give low values
# [7] = locus YHR030C, strain SLT2, hits give low values
# [8] = locus YHR087W, strain rtc3, hits give low values
# [9] = locus YJR043C, strain POL32, hits give low values
# [10] = locus YJR075W, strain HOC1, hits give low values
# [11] = locus YLR039C, strain RIC1, hits give low values
# [12] = locus YLR058C, strain SHM2 (second series), hits give low values
# [13] = locus YLR085C, strain ARP6, hits give low values
# [14] = locus YLR262C, strain YPT6, hits give low values
# [15] = locus YML094W, strain GIM5, hits give low values
# [16] = locus YMR219W, strain ESC1, hits give low values
# [17] = locus YMR263W, strain SAP30, hits give low values
# [18] = locus YNL153C, strain GIM3, hits give low values
# [19] = locus YNL298W, strain CLA4 (second series), hits give low values
# [20] = locus YNL322C, strain KRE1, hits give low values
# [21] = locus YNR030W, strain Alg12, hits give low values
# [22] = locus YOL006C, strain TOP1, hits give low values
# [23] = locus YPL055C, strain LGE1, hits give low values
# [24] = locus YPL241C, strain CIN2, hits give low values
# [25] = locus YPR135W, strain CTF4, hits give low values
# [26] = locus YHR079C, strain IRE1, hits give low values
# [27] = locus YJL095W, strain BCK1, hits give low values
# [28] = locus YJR066W, strain TOR1, hits give low values
# [29] = locus YLR113W, strain HOG1, hits give low values
# [30] = locus YNL183C, strain NPR1, hits give low values
# [31] = locus YOR231W, strain MKK1, hits give low values
# [32] = locus YPL256C, strain CLN2, hits give low values
structure (smiles),measurement,setting,value
CC1CN=C(NC2CCCCC2)S1 (stereo not given),normalized growth,[1],0.987
same,normalized growth,[2],1
same,normalized growth,[3],0.977
same,normalized growth,"locus YDL134C, strain PPH21, hits give low values",1.01
same,normalized growth,[4],0.947
same,normalized growth,[5],1.01
same,normalized growth,[6],0.998
same,normalized growth,[7],0.997
same,normalized growth,[8],1.02
same,normalized growth,"locus YJL187C, strain SWE1, hits give low values",1.01
same,normalized growth,[9],0.982
same,normalized growth,[10],0.998
same,normalized growth,[11],1.05
same,normalized growth,[12],0.988
same,normalized growth,[13],1.02
same,normalized growth,[14],1.04
same,normalized growth,[15],1
same,normalized growth,[16],1.01
same,normalized growth,[17],0.93
same,normalized growth,[18],1.01
same,normalized growth,[19],1.02
same,normalized growth,[20],0.99
same,normalized growth,[21],1
same,normalized growth,[22],1.01
same,normalized growth,[23],0.874
same,normalized growth,[24],1.01
same,normalized growth,[25],1.01
C[N+]1(C)C2CCC1CC(OC(=O)C(CO)c1ccccc1)C2 (stereo not given),normalized growth,"locus YAL040C, strain CLN3, hits give low values",1.04 and 1.01
same,normalized growth,"locus YCL061C, strain MRC1 (second series), hits give low values",1
same,normalized growth,"locus YDR363W, strain ESC2, hits give low values",0.993
same,normalized growth,"locus YER002W, strain NOP16, hits give low values",1 and 0.996
same,normalized growth,[6],1.02
same,normalized growth,[7],0.972
same,normalized growth,[26],0.976
same,normalized growth,[27],1
same,normalized growth,[28],0.917
same,normalized growth,[10],1
same,normalized growth,[29],0.989
same,normalized growth,"locus YNL128W, strain TEP1, hits give low values",1.01
same,normalized growth,[18],1.01
same,normalized growth,"locus YNL175C, strain NOP13, hits give low values",1.01
same,normalized growth,[30],0.929
same,normalized growth,"locus YNL197C, strain WHI3, hits give low values",1.02 and 1.01
same,normalized growth,"locus YNL224C, strain SQS1, hits give low values",1.01 and 0.997
same,normalized growth,[20],1.03 and 1.02
same,normalized growth,"locus YOR083W, strain WHI5 (second series), hits give low values",1.02
same,normalized growth,[31],0.968
same,normalized growth,[32],0.957
COC(=O)C(Cc1c[nH]c2ccccc12)NC(=O)c1c(Cl)cccc1Cl (stereo not given),normalized growth,[1],1
same,normalized growth,[2],0.992
same,normalized growth,[3],0.993
same,normalized growth,[4],0.993
same,normalized growth,[5],1.01
same,normalized growth,[6],0.994
same,normalized growth,[7],0.97
same,normalized growth,[8],0.985
same,normalized growth,[9],1
same,normalized growth,[10],0.994
same,normalized growth,[11],0.996
same,normalized growth,[12],1.01
same,normalized growth,[13],0.981
same,normalized growth,[14],1
same,normalized growth,[15],1
same,normalized growth,[16],1
same,normalized growth,[17],0.994
same,normalized growth,"locus YMR307W, strain GAS1, hits give low values",0.915
same,normalized growth,[18],0.993
same,normalized growth,[19],1
same,normalized growth,[20],0.99
same,normalized growth,[21],0.999
same,normalized growth,[22],0.937
same,normalized growth,[23],0.988
same,normalized growth,[24],0.999
same,normalized growth,[25],0.963
COc1cc(C2SCCS2)cc(Br)c1OC(=O)NC(=O)c1c(Cl)cccc1Cl,normalized growth,"locus YAR019C, strain CDC15, hits give low values",0.965
same,normalized growth,"locus YBL105C, strain PKC1, hits give low values",0.955
same,normalized growth,"locus YBR135W, strain CKS1, hits give low values",0.968
same,normalized growth,"locus YBR136W, strain MEC1, hits give low values",0.954
same,normalized growth,"locus YBR160W, strain CDC28, hits give low values",0.956
same,normalized growth,"locus YDL017W, strain CDC7, hits give low values",0.958
same,normalized growth,"locus YDL028C, strain MPS1, hits give low values",0.962
same,normalized growth,[3],0.952
same,normalized growth,"locus YDL108W, strain KIN28, hits give low values",0.953
same,normalized growth,"locus YDL132W, strain cdc53, hits give low values",0.962
same,normalized growth,"locus YDL214C, strain PRR2, hits give low values",0.953
same,normalized growth,"locus YDR052C, strain DBF4, hits give low values",0.966
same,normalized growth,"locus YDR054C, strain cdc34, hits give low values",0.955
same,normalized growth,"locus YDR226W, strain ADK1, hits give low values",0.937
same,normalized growth,"locus YDR477W, strain SNF1, hits give low values",0.939
same,normalized growth,"locus YER123W, strain YCK3, hits give low values",0.936
same,normalized growth,"locus YER133W, strain GLC7, hits give low values",0.936
same,normalized growth,"locus YFL009W, strain cdc4, hits give low values",0.956
same,normalized growth,"locus YFL029C, strain CAK1, hits give low values",0.974
same,normalized growth,"locus YFR003C, strain YPI1, hits give low values",0.948
same,normalized growth,"locus YFR019W, strain FAB1, hits give low values",0.966
same,normalized growth,"locus YFR028C, strain CDC14, hits give low values",0.968
same,normalized growth,"locus YGR040W, strain KSS1, hits give low values",0.936
same,normalized growth,"locus YGR052W, strain FMP48, hits give low values",0.988
same,normalized growth,"locus YGR092W, strain DBF2, hits give low values",0.919
same,normalized growth,[7],1.15 [resistant] (active)
same,normalized growth,[26],0.985
same,normalized growth,"locus YHR082C, strain KSP1, hits give low values",1.06
same,normalized growth,"locus YHR205W, strain SCH9, hits give low values",0.987
same,normalized growth,"locus YIL147C, strain SLN1, hits give low values",0.963
same,normalized growth,[27],0.958
same,normalized growth,"locus YJL128C, strain PBS2, hits give low values",0.916
same,normalized growth,"locus YJL157C, strain FAR1, hits give low values",0.909
same,normalized growth,"locus YJR016C, strain ILV3, hits give low values",0.966
same,normalized growth,"locus YJR066W, strain TOR1 (second series), hits give low values",0.926
same,normalized growth,[28],1.02
same,normalized growth,"locus YKL048C, strain ELM1, hits give low values",0.951
same,normalized growth,"locus YKL067W, strain YNK1, hits give low values",0.943
same,normalized growth,"locus YKL101W, strain HSL1, hits give low values",0.957
same,normalized growth,"locus YKL193C, strain SDS22, hits give low values",0.974
same,normalized growth,"locus YKL203C, strain TOR2, hits give low values",0.974
same,normalized growth,[29],1
same,normalized growth,"locus YLR133W, strain CKI1, hits give low values",0.942
same,normalized growth,"locus YLR403W, strain SFP1, hits give low values",0.905
same,normalized growth,"locus YML070W, strain DAK1, hits give low values",0.962
same,normalized growth,"locus YMR001C, strain CDC5, hits give low values",0.962
same,normalized growth,"locus YMR205C, strain PFK2 (second series), hits give low values",0.954
same,normalized growth,"locus YMR277W, strain FCP1, hits give low values",0.966
same,normalized growth,"locus YNL006W, strain LST8, hits give low values",0.967
same,normalized growth,"locus YNL020C, strain ARK1, hits give low values",0.942
same,normalized growth,"locus YNL161W, strain CBK1, hits give low values",0.951
same,normalized growth,[30],0.997
same,normalized growth,"locus YNL207W, strain RIO2, hits give low values",0.964
same,normalized growth,"locus YNL222W, strain SSU72, hits give low values",0.975
same,normalized growth,"locus YNL307C, strain MCK1 (second series), hits give low values",0.937
same,normalized growth,"locus YOL078W, strain AVO1, hits give low values",0.96
same,normalized growth,"locus YOL136C, strain PFK27, hits give low values",0.937
same,normalized growth,"locus YOR061W, strain CKA2, hits give low values",0.934
same,normalized growth,"locus YOR119C, strain RIO1, hits give low values",0.994
same,normalized growth,[31],0.993
same,normalized growth,"locus YOR329C, strain SCD5, hits give low values",0.956
same,normalized growth,"locus YPL031C, strain PHO85, hits give low values",0.905
same,normalized growth,"locus YPL153C, strain RAD53, hits give low values",0.941
same,normalized growth,"locus YPL204W, strain HRR25, hits give low values",0.876
same,normalized growth,"locus YPL209C, strain IPL1, hits give low values",0.963
same,normalized growth,[32],1.07
same,normalized growth,"locus YPR025C, strain CCL1, hits give low values",0.966
same,normalized growth,"locus YPR106W, strain ISR1, hits give low values",0.957
same,normalized growth,"locus YPR111W, strain DBF20, hits give low values",0.933
same,normalized growth,"strain NNK1, hits give low values",0.957
same,normalized growth,"strain TSCII, hits give low values",0.958
